Assay results as given in PubChem BioAssay AID624330 (Southern Research Specialized Biocontainment Screening …, 2012).
About 2,100 (0.62%) of roughly 340,000 compounds were called active.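 How the source made its calls: active means first-screen hits whose inhibition reached a set limit at any dose in the follow-up dose series; inconclusive means inhibition above the set first-screen limit but never retested; inactive means the rest.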 The list is a sample of the results. Results with a measured potency or affinity are listed apart.

biological target: Rac GTPase-activating protein 1 (Homo sapiens) (UniProt Q9H0H5); experiment: blockers of MgcRacGAP-driven Rac1 GTP hydrolysis – biochemical, ADP Hunter fluorescence, primary and confirmatory, confirmation (AID 624330); settings: MgcRacGAP-stimulated Rac1 GTP hydrolysis, at 30 µM, stronger effect = higher value, GST-tagged Rac1 F28L mutant substrate;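 further: fluorescence reports GDP produced by GAP-driven GTP hydrolysis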
Sequence (Q9H0H5 whole entry, looked up): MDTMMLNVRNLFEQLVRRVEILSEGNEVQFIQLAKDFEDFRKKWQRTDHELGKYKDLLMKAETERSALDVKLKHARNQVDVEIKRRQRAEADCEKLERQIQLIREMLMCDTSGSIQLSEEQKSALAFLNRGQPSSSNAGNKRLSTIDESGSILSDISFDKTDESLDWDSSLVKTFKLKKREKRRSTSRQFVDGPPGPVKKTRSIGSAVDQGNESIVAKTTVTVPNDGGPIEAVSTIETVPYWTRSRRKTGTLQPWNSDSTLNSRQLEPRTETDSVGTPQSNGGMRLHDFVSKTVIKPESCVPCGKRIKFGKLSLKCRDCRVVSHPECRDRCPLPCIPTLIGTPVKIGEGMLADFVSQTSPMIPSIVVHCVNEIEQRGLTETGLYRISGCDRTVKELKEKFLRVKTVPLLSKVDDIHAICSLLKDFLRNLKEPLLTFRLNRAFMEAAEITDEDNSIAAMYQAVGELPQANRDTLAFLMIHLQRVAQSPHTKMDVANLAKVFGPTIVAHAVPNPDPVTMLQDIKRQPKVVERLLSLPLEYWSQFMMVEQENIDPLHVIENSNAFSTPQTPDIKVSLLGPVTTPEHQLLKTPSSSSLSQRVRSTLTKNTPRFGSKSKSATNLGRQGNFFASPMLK

inhibition, inactive:
CCOC(=O)CSc1nc2ccc(N3CCOCC3)cc2c(=O)n1Cc1ccccc1 1.81%
O=C1NCC(NC(=O)C(F)(F)F)c2cc3c(cc21)OCO3 (stereo unspecified) -0.85%
CCN1C(=O)[C@H]2[C@H]3CN=C(SCc4ccccc4)N3[C@@](C)(C(=O)OC)[C@H]2C1=O 13.1%
Cc1ccc(C(=O)c2c(NC(=O)CSc3nnc(N)s3)sc3c2CCCC3)cc1 -2.45%
CCOC(=O)N1CCN(CC(=O)Nc2ccc(Oc3ccccc3)cc2)CC1 5.48%
CCN(CC)C(=O)C(=O)Nc1ccc(Oc2ccccc2)cc1 2.61%
Cc1ccc(-c2nc3cnccn3c2Nc2ccc3c(c2)OCCO3)o1 12.5%
COc1ccc(-n2cccc2C=O)cc1 4.9%
O=C(O)c1cccc(-n2cccc2/C=C\[N+](=O)[O-])c1 26.7%
CN(C)c1ccc(-n2cccc2/C=N/n2cnnc2)cc1 9.83%
CCOc1ccc(-n2cccc2C=O)cc1 4.88%
CC(=O)NC(Cc1ccccc1C)C(=O)NC1CCN(c2nnnn2-c2ccccc2)CC1 (stereo unspecified) 3.78%
C#CCO[C@@H]1C[C@H](n2ccc(NC(=O)c3ccccc3)nc2=O)O[C@@H]1CO 7.23%
CSc1ncccc1C(=O)N1CCCC(N2CCN(c3ccccc3C)CC2)C1 (stereo unspecified) 10.5%
O=C(NC(c1ccccc1)c1ccccc1)C1CCCN(S(=O)(=O)c2cnc[nH]2)C1 (stereo unspecified) 1.47%
C=CCc1ccc(OCCOCCNCCOC)c(OC)c1 8.29%
C=CCc1ccc(OCCOCCN(C)C)c(OC)c1 11.5%
COc1cccc(NC(=O)COc2ccc(C(=S)N3CCN(C)CC3)cc2OC)c1 7.49%
Cc1ccc(NC(=O)CSc2nn(-c3ccccc3)c(=S)s2)cc1S(=O)(=O)N(C)C 2.35%
O=C(c1ccccc1F)N1CCN(C(=O)C2CC2)CC1 3.19%
CC1(C)O[C@@H]2[C@H](O1)[C@@H](COS(=O)(=O)O)O[C@H]2n1cnc2c(=O)[nH]cnc21 7.41%
CC1(C)O[C@@H]2[C@H](O1)[C@@H](COS(=O)(=O)O)O[C@H]2n1ccc(=O)[nH]c1=O 2.43%
CC1CN(S(=O)(=O)N(C)C)CCN1S(=O)(=O)N(C)C (stereo unspecified) 5.65%
COC(=O)c1c(N)sc(Cc2ccccc2)c1C 7.62%
CCOC(=O)c1c(N)sc(-c2ccccc2)c1C 27.2%
CC(C)c1ccc(N2C(=O)CC(Sc3ncccn3)C2=O)cc1 (stereo unspecified) 1.68%
